# Reference: PubChem BioAssay (NCATS)
# Where “and” joins values, the source holds several entries; their conditions need not be identical. Identical values can stand only once. Unmarked numbers belong to inactive results. Inconclusive results are not listed. Calls of active or inactive are those of the source. The call rests on the fitted dose curve; in most records, active means well fitted curve in the direction sought with a large enough effect; inconclusive means small, poorly fitted or top-dose-only effect, or another doubt; inactive means no such curve, though single readings can be large; an effect the other way counts as inactive or inconclusive.
# Legend:
# [1] = molecular target: Cytochrome P450 2C9 (Homo sapiens) (UniProt P11712); experiment: qHTS Assay for Inhibitors and Substrates of Cytochrome P450 2C9 (AID 883); further: nearly all actives have a fitted effect of over 60% in size; further: potency means the concentration at half of the fitted maximal effect; on activity change, negative = inhibition: on the % scale 0 is the no-effect control and ±100 the full control effect
# Chain of Cytochrome P450 2C9 (Homo sapiens) (P11712 whole entry, looked up): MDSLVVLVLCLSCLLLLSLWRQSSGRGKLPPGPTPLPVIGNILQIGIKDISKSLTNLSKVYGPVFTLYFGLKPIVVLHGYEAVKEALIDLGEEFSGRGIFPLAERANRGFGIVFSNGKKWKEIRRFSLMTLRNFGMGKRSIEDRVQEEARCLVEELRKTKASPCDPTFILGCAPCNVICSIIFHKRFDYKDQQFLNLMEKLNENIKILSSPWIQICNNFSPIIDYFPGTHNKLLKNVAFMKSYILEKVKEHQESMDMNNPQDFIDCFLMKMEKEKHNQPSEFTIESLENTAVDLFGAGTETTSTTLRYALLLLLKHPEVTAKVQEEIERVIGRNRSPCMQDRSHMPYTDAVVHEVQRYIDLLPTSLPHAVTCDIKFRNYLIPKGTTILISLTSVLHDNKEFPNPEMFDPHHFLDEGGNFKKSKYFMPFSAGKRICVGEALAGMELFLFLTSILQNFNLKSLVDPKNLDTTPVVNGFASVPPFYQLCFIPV
# How it was run: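 Inhibition of CYP2C9 is scored as loss of luminescence, with 57uM sulphaphenazole defining 100% inhibition. Substrate Luciferin-H is used at 100uM, equal to its KM; enzyme at 10nM in 25mM KPO4, 60 min at 37C with NADPH regeneration.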
# [2] = molecular target: Cytochrome P450 3A4 (Homo sapiens) (UniProt P08684); experiment: qHTS Assay for Inhibitors and Substrates of Cytochrome P450 3A4 (AID 884); further: nearly all actives have a fitted effect of over 50% in size; further: potency means the concentration at half of the fitted maximal effect; on activity change, negative = inhibition: series mostly up to about 57 µM; on the % scale 0 is the no-effect control and ±100 the full control effect
# Chain of Cytochrome P450 3A4 (Homo sapiens) (P08684 whole entry, looked up): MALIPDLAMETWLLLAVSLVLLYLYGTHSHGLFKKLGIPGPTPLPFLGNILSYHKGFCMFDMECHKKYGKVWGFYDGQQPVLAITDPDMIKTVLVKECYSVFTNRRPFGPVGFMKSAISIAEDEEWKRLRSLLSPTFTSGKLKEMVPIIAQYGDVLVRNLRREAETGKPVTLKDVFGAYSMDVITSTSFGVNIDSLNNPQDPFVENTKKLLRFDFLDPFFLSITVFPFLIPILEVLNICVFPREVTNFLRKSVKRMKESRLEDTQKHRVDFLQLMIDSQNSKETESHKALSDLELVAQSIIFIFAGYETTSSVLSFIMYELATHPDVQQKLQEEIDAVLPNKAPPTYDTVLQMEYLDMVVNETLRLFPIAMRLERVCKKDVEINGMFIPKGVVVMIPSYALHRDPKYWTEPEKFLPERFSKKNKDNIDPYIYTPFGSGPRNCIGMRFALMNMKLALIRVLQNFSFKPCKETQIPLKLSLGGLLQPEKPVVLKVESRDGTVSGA
# How it was run: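 20 nM human CYP3A4 with 25 uM Luciferin-PPXE (at KM) in 200 mM KPO4, preincubated 10 min with compound; NADPH regeneration started a 60 min RT reaction. Luciferin detected by luminescence, normalized to 57 uM ketoconazole as full inhibition.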
# [3] = molecular target: Cytochrome P450 3A4 (Homo sapiens) (UniProt P08684); experiment: qHTS Assay for Activators of Cytochrome P450 3A4 (AID 885); further: nearly all actives have a fitted effect of over 65% in size
# How it was run: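 Human CYP3A4 (20 nM) with Luciferin-PPXE at 25 uM (its KM) in 200 mM KPO4; 10 min compound preincubation, then NADPH regeneration and 60 min reaction at RT. Luciferin read by luminescence; normalized to 57 uM ketoconazole full inhibition.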
# [4] = molecular target: Cytochrome P450 2D6 (Homo sapiens) (UniProt P10635); experiment: qHTS Assay for Inhibitors and Substrates of Cytochrome P450 2D6 (AID 891);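 further: luciferin methyl ether substrate demethylated by CYP2D6 with NADPH regeneration; on the % scale 0 is the no-effect control and ±100 the full control effect; nearly all actives have a fitted effect of over 60% in size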
# Chain of Cytochrome P450 2D6 (Homo sapiens) (P10635 whole entry, looked up): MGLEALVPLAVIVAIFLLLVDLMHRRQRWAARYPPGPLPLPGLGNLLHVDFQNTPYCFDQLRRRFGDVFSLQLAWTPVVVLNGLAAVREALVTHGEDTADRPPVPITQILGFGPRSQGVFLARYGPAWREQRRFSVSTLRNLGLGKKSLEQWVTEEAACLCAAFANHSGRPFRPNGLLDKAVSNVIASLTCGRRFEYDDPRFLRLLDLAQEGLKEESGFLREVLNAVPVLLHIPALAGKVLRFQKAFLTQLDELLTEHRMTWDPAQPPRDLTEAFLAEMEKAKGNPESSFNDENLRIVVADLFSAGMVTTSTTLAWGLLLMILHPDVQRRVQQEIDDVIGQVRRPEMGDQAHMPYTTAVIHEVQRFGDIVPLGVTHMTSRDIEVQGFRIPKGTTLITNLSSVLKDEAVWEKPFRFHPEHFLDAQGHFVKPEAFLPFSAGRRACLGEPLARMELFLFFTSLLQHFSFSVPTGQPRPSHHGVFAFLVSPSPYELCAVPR
# How it was run: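 Human CYP2D6 (5 nM) with 30 uM Luciferin-ME EGE (at Km) in 100 mM KPO4, compound preincubated 10 min, then NADPH regeneration system for 60 min at room temperature. Luciferin read by luminescence; normalized to 1.43 uM quinidine.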
# [5] = molecular target: Cytochrome P450 2C19 (Homo sapiens) (UniProt P33261); experiment: qHTS Assay for Inhibitors and Substrates of Cytochrome P450 2C19 (AID 899); further: nearly all actives have a fitted effect of over 60% in size; further: potency means the concentration at half of the fitted maximal effect
# Chain of Cytochrome P450 2C19 (Homo sapiens) (P33261 whole entry, looked up): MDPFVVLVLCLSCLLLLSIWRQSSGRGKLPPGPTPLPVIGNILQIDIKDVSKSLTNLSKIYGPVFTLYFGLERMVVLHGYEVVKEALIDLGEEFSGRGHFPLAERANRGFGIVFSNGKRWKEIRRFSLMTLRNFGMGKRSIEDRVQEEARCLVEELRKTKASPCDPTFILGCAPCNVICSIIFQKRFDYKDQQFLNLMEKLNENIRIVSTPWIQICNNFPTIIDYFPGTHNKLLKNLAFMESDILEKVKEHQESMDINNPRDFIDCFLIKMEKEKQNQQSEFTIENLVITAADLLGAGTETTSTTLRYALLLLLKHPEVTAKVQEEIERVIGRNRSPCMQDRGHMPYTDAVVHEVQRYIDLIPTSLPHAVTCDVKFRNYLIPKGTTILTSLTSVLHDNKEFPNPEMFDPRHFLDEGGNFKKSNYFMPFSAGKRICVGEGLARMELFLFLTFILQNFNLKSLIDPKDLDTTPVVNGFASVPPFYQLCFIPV
# How it was run: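 5nM enzyme + 10uM Luciferin-H EGE (=KM), 50mM KPO4; cpd pin-transferred, 10 min 37C; NADPH regen, 60 min 37C; stopped w/ luciferin detection reagent, 20 min; luminescence. Normalized to 57uM ketoconazole (AC100).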
Structure (SMILES),Potency [1],"activity change, negative = inhibition [2]","activity change, positive = activation [3]",Potency [4],Potency [5],Potency [2]
COC(=O)C1=C(C)N(Cc2ccccc2)C2=C3C(=O)CCCC3[C@@](O)(C(=O)OC)C(=O)N2C1c1ccccc1 (stereo partly drawn),inactive,-20% [at 11.4 µM],-36% [at 11.4 µM],inactive,inactive,–
COC(=O)C/C=C\[C@@H](C)[C@@H](/C=N\O[C@@H](C)c1cc(-c2c(C)cc(C)cc2C)no1)NS(=O)(=O)c1ccc(C)cc1,2.51 µM (active),–,-103% [at 11.4 µM],–,3.16 µM (active),3.16 µM (active)
Cc1cc(C)cc(/C=C/C2OCC(O)C2Oc2ccc(C3CCCC3)cc2)c1 (stereo not drawn),inactive,–,-62.6% [at 11.4 µM] and -33.3% [at 11.4 µM],inactive,inactive,3.16 µM (active)
CCCCCCCC#Cc1ccccc1/C=N/S(=O)c1ccc(C)cc1 (stereo not drawn),inactive,–,-65.3% [at 11.4 µM],inactive,inactive,3.98 µM (active)
COc1ccc(O[C@H]2C=C[C@@H](c3ccccc3)O[C@H]2COC(=O)CC/C(C)=N/OCC[C@@H]2C=C[C@H](OC(C)=O)[C@H](COC(C)=O)O2)cc1,3.98 µM (active),–,-91.8% [at 11.4 µM],–,0.398 µM (active),3.98 µM (active)
COc1ccc(OC2C=CC(C#Cc3ccc(F)cc3F)OC2CO)cc1 (stereo not drawn),inactive,–,-84.9% [at 11.4 µM] and -82.9% [at 11.4 µM],inactive,0.398 µM (active),3.98 µM (active) and 3.16 µM (active)
